From the supplement of paper PMC3545927
The other results are listed elsewhere or left out. How many sequences the whole screen found active is unknown.

Target: furin, P09958
Assay: furin cleavage Z-score vs untreated control; higher = more cleavage, active = 3.5 or more, inactive = 1 or less, 8 variable residues between constant flanks
In short: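 Purified furin cleaved 8-mer peptides that were fused to a cDNA oligonucleotide and held on magnetic beads by their N-terminus. Each 0.01 ml reaction used a 1:10 enzyme:substrate ratio in 50 mM HEPES pH 7.5 with CaCl2 and NaCl and ran 7.5, 15 or 30 min. Released DNA was adapter-tagged by PCR and sequenced, and read counts gave abundance. The cleavage Z-score came from log counts against furin-free reactions, lowess-adjusted and scaled by median absolute deviation.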

furin, P09958, sequence (P09958 whole entry): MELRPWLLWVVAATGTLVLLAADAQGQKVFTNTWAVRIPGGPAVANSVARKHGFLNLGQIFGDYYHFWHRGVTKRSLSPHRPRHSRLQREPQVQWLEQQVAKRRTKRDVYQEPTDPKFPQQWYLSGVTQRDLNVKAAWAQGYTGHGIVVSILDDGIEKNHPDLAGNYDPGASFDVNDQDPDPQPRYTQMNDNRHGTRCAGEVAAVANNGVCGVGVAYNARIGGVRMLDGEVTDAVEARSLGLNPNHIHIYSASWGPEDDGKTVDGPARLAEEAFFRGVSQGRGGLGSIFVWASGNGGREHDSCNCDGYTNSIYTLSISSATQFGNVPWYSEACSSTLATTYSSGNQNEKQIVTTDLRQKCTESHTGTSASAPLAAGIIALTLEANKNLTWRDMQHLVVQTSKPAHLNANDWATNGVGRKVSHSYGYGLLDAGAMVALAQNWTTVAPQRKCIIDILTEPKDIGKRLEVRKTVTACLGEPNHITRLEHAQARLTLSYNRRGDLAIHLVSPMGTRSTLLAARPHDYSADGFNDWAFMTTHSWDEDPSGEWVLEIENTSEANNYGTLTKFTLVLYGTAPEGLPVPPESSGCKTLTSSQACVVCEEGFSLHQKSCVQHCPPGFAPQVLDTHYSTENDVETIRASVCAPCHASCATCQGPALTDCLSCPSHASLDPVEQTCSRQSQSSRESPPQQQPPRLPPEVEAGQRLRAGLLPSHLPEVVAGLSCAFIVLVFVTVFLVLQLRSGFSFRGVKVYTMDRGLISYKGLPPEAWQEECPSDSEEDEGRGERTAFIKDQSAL

CALVCCSMSYAGNASASA [HC1985]
furin cleavage Z-score (7.5 min): -0.475 (inactive) | furin cleavage Z-score (15 min): -0.242 (inactive) | furin cleavage Z-score (30 min): 0.0858 (inactive)

CAHGPTPLLYAGNASASA [HC970]
furin cleavage Z-score (7.5 min): -1.77 (inactive) | furin cleavage Z-score (15 min): -1.23 (inactive) | furin cleavage Z-score (30 min): -0.927 (inactive)

CARGKREAGLAGNASASA [FS-1950]
furin cleavage Z-score (7.5 min): 10.7 (active) | furin cleavage Z-score (15 min): 12 (active) | furin cleavage Z-score (30 min): 9.85 (active)

CAAACRAAGLAGNASASA [HC1521]
furin cleavage Z-score (7.5 min): -0.658 (inactive) | furin cleavage Z-score (15 min): -1.9 (inactive) | furin cleavage Z-score (30 min): -0.337 (inactive)

CARGKRELRMAGNASASA [FS-2933]
furin cleavage Z-score (7.5 min): 7.15 (active) | furin cleavage Z-score (15 min): 8.97 (active) | furin cleavage Z-score (30 min): 10 (active)

CARFKKNAGLAGNASASA [FS-2258]
furin cleavage Z-score (7.5 min): 0.96 (inactive) | furin cleavage Z-score (15 min): -0.927 (inactive) | furin cleavage Z-score (30 min): 0.128 (inactive)

CARGKRFRPRAGNASASA [FS-2209]
furin cleavage Z-score (7.5 min): -0.464 (inactive) | furin cleavage Z-score (15 min): 0.0565 (inactive) | furin cleavage Z-score (30 min): 0.308 (inactive)

CADVKFPGGGAGNASASA [HC171]
furin cleavage Z-score (7.5 min): -0.433 (inactive) | furin cleavage Z-score (15 min): -1.81 (inactive) | furin cleavage Z-score (30 min): -2.39 (inactive)

CACLVDYPYRAGNASASA [HC464]
furin cleavage Z-score (7.5 min): -1.54 (inactive) | furin cleavage Z-score (15 min): -2.22 (inactive) | furin cleavage Z-score (30 min): 0.308 (inactive)

CAQKGRKPRDAGNASASA [FS-1056]
furin cleavage Z-score (7.5 min): 15 (active) | furin cleavage Z-score (15 min): 14.9 (active) | furin cleavage Z-score (30 min): 10.2 (active)

CAKMQRAPRDAGNASASA [FS-451]
furin cleavage Z-score (7.5 min): -0.25 (inactive) | furin cleavage Z-score (15 min): -0.389 (inactive) | furin cleavage Z-score (30 min): -0.0248 (inactive)

CAPCRRKPRDAGNASASA [FS-838]
furin cleavage Z-score (7.5 min): 14.7 (active) | furin cleavage Z-score (15 min): 14.2 (active) | furin cleavage Z-score (30 min): 11.5 (active)

CAPPGRMCRVAGNASASA [FS-1549]
furin cleavage Z-score (7.5 min): 0.819 (inactive) | furin cleavage Z-score (15 min): 0.646 (inactive) | furin cleavage Z-score (30 min): 1.21

CATRGRQPRVAGNASASA [FS-1575]
furin cleavage Z-score (7.5 min): 0.424 (inactive) | furin cleavage Z-score (15 min): 0.857 (inactive) | furin cleavage Z-score (30 min): 1.04

CACSRRKPRDAGNASASA [FS-752]
furin cleavage Z-score (7.5 min): 11.2 (active) | furin cleavage Z-score (15 min): 11.6 (active) | furin cleavage Z-score (30 min): 9.05 (active)

CAPKRRKPRVAGNASASA [FS-1242]
furin cleavage Z-score (7.5 min): 8.95 (active) | furin cleavage Z-score (15 min): 11.6 (active) | furin cleavage Z-score (30 min): 8 (active)

CAVVQCSMSYAGNASASA [HC2042]
furin cleavage Z-score (7.5 min): 0.93 (inactive) | furin cleavage Z-score (15 min): 0.804 (inactive) | furin cleavage Z-score (30 min): 0.223 (inactive)

CASMSYSWTGAGNASASA [HC1371]
furin cleavage Z-score (7.5 min): -1.4 (inactive) | furin cleavage Z-score (15 min): -0.78 (inactive) | furin cleavage Z-score (30 min): -0.275 (inactive)

CAVVCCSMMYAGNASASA [HC2066]
furin cleavage Z-score (7.5 min): 0.37 (inactive) | furin cleavage Z-score (15 min): -1.1 (inactive) | furin cleavage Z-score (30 min): -0.477 (inactive)

CAEWPCHRPSAGNASASA [HC2328]
furin cleavage Z-score (7.5 min): 2.33 | furin cleavage Z-score (15 min): 0.752 (inactive) | furin cleavage Z-score (30 min): 0.743 (inactive)

CALRDIWDWIAGNASASA [HC1149]
furin cleavage Z-score (7.5 min): -0.31 (inactive) | furin cleavage Z-score (15 min): 1.9 | furin cleavage Z-score (30 min): 1.08

CAMMNWSPTTAGNASASA [HC322]
furin cleavage Z-score (7.5 min): -3.83 (inactive) | furin cleavage Z-score (15 min): 0.346 (inactive) | furin cleavage Z-score (30 min): -1.29 (inactive)

CALDLSGWFTAGNASASA [HC1643]
furin cleavage Z-score (7.5 min): 1.07 | furin cleavage Z-score (15 min): 0.845 (inactive) | furin cleavage Z-score (30 min): -0.793 (inactive)

CAQALDCEIYAGNASASA [HC1591]
furin cleavage Z-score (7.5 min): -1.45 (inactive) | furin cleavage Z-score (15 min): 0.168 (inactive) | furin cleavage Z-score (30 min): -0.351 (inactive)

CATKADKRRSAGNASASA [FS-1093]
furin cleavage Z-score (7.5 min): 1.16 | furin cleavage Z-score (15 min): -0.227 (inactive) | furin cleavage Z-score (30 min): 0.33 (inactive)

CATKDNFKRSAGNASASA [FS-727]
furin cleavage Z-score (7.5 min): 2.99 | furin cleavage Z-score (15 min): 1.62 | furin cleavage Z-score (30 min): 3.93 (active)

CAKRGREFRIAGNASASA [FS-909]
furin cleavage Z-score (7.5 min): 0.58 (inactive) | furin cleavage Z-score (15 min): -0.852 (inactive) | furin cleavage Z-score (30 min): -0.651 (inactive)

CATDDDFERSAGNASASA [FS-629]
furin cleavage Z-score (7.5 min): -0.626 (inactive) | furin cleavage Z-score (15 min): -1.72 (inactive) | furin cleavage Z-score (30 min): 0.0381 (inactive)

CAKRGRKRRSAGNASASA [FS-1021]
furin cleavage Z-score (7.5 min): 13.5 (active) | furin cleavage Z-score (15 min): 12.1 (active) | furin cleavage Z-score (30 min): 11.2 (active)

CATKDRKRRSAGNASASA [FS-880]
furin cleavage Z-score (7.5 min): 13.4 (active) | furin cleavage Z-score (15 min): 13.2 (active) | furin cleavage Z-score (30 min): 8.6 (active)

CARVTRYSNIAGNASASA [FS-2198]
furin cleavage Z-score (7.5 min): -0.808 (inactive) | furin cleavage Z-score (15 min): -0.0709 (inactive) | furin cleavage Z-score (30 min): 0.615 (inactive)

CAEMVVCCSMAGNASASA [HC2126]
furin cleavage Z-score (7.5 min): -1.21 (inactive) | furin cleavage Z-score (15 min): -1.21 (inactive) | furin cleavage Z-score (30 min): 0.778 (inactive)

CATTPGSGSWAGNASASA [HC42]
furin cleavage Z-score (7.5 min): -0.496 (inactive) | furin cleavage Z-score (15 min): -0.533 (inactive) | furin cleavage Z-score (30 min): -0.629 (inactive)

CADDVVCCSMAGNASASA [HC2111]
furin cleavage Z-score (7.5 min): -0.752 (inactive) | furin cleavage Z-score (15 min): 0.00684 (inactive) | furin cleavage Z-score (30 min): -0.0395 (inactive)

CARMRRHHHHAGNASASA [FS-2158]
furin cleavage Z-score (7.5 min): 2.42 | furin cleavage Z-score (15 min): 4.46 (active) | furin cleavage Z-score (30 min): 5.23 (active)

CAMEECSQHHAGNASASA [HC1775]
furin cleavage Z-score (7.5 min): 1.05 | furin cleavage Z-score (15 min): -0.421 (inactive) | furin cleavage Z-score (30 min): 0.321 (inactive)

CARHRKHSPQAGNASASA [FS-2680]
furin cleavage Z-score (7.5 min): 0.00638 (inactive) | furin cleavage Z-score (15 min): 0.0202 (inactive) | furin cleavage Z-score (30 min): -0.323 (inactive)

CARHRRHHHQAGNASASA [FS-2337]
furin cleavage Z-score (7.5 min): 2.13 | furin cleavage Z-score (15 min): 3.45 | furin cleavage Z-score (30 min): 4 (active)

CAHRSRKAKEAGNASASA [FS-1010]
furin cleavage Z-score (7.5 min): 1.54 | furin cleavage Z-score (15 min): 0.417 (inactive) | furin cleavage Z-score (30 min): 1.2

CAHPKQEKRSAGNASASA [FS-1209]
furin cleavage Z-score (7.5 min): -0.192 (inactive) | furin cleavage Z-score (15 min): 1 (inactive) | furin cleavage Z-score (30 min): 1.55

CAREKKAALEAGNASASA [FS-2656]
furin cleavage Z-score (7.5 min): -1.1 (inactive) | furin cleavage Z-score (15 min): 1.19 | furin cleavage Z-score (30 min): 0.78 (inactive)

CAVPHPNIEEAGNASASA [HC839]
furin cleavage Z-score (7.5 min): 0.645 (inactive) | furin cleavage Z-score (15 min): -1.08 (inactive) | furin cleavage Z-score (30 min): 0.089 (inactive)

CALTESTLSTAGNASASA [HC1328]
furin cleavage Z-score (7.5 min): -0.00854 (inactive) | furin cleavage Z-score (15 min): 0.199 (inactive) | furin cleavage Z-score (30 min): 1.01

CAHPHRTKREAGNASASA [FS-795]
furin cleavage Z-score (7.5 min): 11.5 (active) | furin cleavage Z-score (15 min): 12 (active) | furin cleavage Z-score (30 min): 10.4 (active)

CAHPKRAVREAGNASASA [FS-2864]
furin cleavage Z-score (7.5 min): 8.59 (active) | furin cleavage Z-score (15 min): 8.52 (active) | furin cleavage Z-score (30 min): 7.41 (active)

CALTERTKREAGNASASA [FS-1138]
furin cleavage Z-score (7.5 min): 12.3 (active) | furin cleavage Z-score (15 min): 13 (active) | furin cleavage Z-score (30 min): 9.22 (active)

CAQAGRSRKEAGNASASA [FS-950]
furin cleavage Z-score (7.5 min): 0.322 (inactive) | furin cleavage Z-score (15 min): -1.35 (inactive) | furin cleavage Z-score (30 min): 0.565 (inactive)

CAHPHRQRKEAGNASASA [FS-1009]
furin cleavage Z-score (7.5 min): 2.12 | furin cleavage Z-score (15 min): 4.93 (active) | furin cleavage Z-score (30 min): 2.5
